Screening results deposited in PubChem BioAssay by National Center for Advancing Translational Sciences (NCATS).
Hits are enriched below; roughly 6.1% of the tested compounds scored in any of these assays.
DRD3 antagonist: antagonists of human D3 dopamine receptor | P35462 | 2.5% of 360,000 active | D3R cells, DiscoveRx beta-arrestin luminescence, antagonist mode; hits give low values | max response, negative = inhibition, %; in the data active means max response below about -50%; inconclusive means no clear call, values can overlap the other calls; further: on the % scale 0 is the no-effect control and ±100 the full control effect
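Cells plated overnight at 1500 cells/well, then exposed to library compounds with dopamine controls for 90 minutes at 37 degrees C. DiscoveRx reagent added for 30–60 minutes at room temperature; luminescence read, quantitative HTS format.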
D1 antagonist: human D1 dopamine receptor antagonism. HEK293 TREx D1 cells, calcium flux, dopamine EC80; hits give low values. activity change, negative = inhibition, % at 10 µM. 3.2% of 360,000 active. AID 504652; in the data active means activity change below about -30%; further: on the % scale 0 is the no-effect control and ±100 the full control effect
Target sequence (P21728 whole entry, looked up): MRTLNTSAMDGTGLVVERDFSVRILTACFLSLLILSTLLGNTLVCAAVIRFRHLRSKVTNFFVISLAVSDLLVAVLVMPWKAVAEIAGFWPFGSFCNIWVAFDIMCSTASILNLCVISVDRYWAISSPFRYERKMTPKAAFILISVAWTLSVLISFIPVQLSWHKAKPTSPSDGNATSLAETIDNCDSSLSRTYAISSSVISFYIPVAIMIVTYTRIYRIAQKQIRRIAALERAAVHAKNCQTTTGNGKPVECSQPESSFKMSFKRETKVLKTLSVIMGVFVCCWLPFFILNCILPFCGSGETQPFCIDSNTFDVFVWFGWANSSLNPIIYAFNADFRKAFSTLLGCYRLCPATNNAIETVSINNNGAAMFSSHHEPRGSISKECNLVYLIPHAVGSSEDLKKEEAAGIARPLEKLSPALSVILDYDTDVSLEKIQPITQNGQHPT
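Cells carrying a force-coupled, tetracycline-inducible human D1 receptor report calcium flux. Each well gets a 10 s baseline, compound with 180 s monitoring, then an EC80 dopamine stimulus with a second 180 s kinetic read.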
D1 PAM: human D1 dopamine receptor positive modulation. 0.036% of 360,000 active. potentiation, % at 10 µM. HEK293 TREx D1 cells, calcium flux, dopamine EC20 potentiation; in the data active means potentiation above about 30%; further: 0% is about no effect
D3 ag: D3 dopamine receptor (human) agonism; P35462; D3R DiscoveRx beta-arrestin cells, luminescence, 90 min; max activation, %; 0.58% of 410,000 active; in the data active means max activation above about 30%; further: 0% is about no effect
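Cells at 1500/well, incubated overnight, then treated with pinned compounds (dopamine as control) for 90 min at 37 degrees C. DiscoveRx reagent added for 30 - 60 minutes at room temperature; luminescence read.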
D1 agonist: agonists of human D1 dopamine receptor | 1% of 360,000 active | P21728 | HEK293 T-REx D1 cells, calcium flux, agonist mode | activation, % at 2 µM; in the data active means activation above about 30%; further: 0% is about no effect
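Agonism was scored from calcium flux recorded over 180 s (1 read/s) after pintool compound addition, following a 10-cycle baseline. Cells were inducible force-coupled HEK293 TREx D1, plated overnight at 30 C and loaded with no-wash calcium dye.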
* hit, by the source's call; u = inconclusive; x = no result given.

SMILES	DRD3 antagonist	D1 antagonist	D1 PAM	D3 ag	D1 agonist
Cc1ccc(S(=O)(=O)c2cn(Cc3ccccc3Cl)c3ccc(F)cc3c2=O)cc1	x	-5	-3	1	8
CN(Cc1ccco1)C(=O)c1ccc2c(c1)N(Cc1ccccc1F)C(=O)c1ccccc1S2	x	-2	-6	-18	12
COc1cc(NC(=O)Cn2c(=O)n(Cc3ccccc3OC)c(=O)c3cccnc32)cc(OC)c1	x	18	-2	-15	9
Oc1ccccc1N=Nc1nc(-c2ccccc2)c(-c2ccccc2)[nH]1	-72*	1	2	-37	0
CN1CCN(c2ccc(CNC(=O)C3Cc4c(-c5ccc(Cl)cc5)ccnc4O3)cc2)CC1 (configuration not stated)	-56*	x	x	-28	x
O=C(O)c1cc(NS(=O)(=O)c2ccc3ccccc3c2)ccc1O	-108*	14	4	-22	1
COc1ccc(-c2nnc(SCC(=O)N3CCC(Cc4ccccc4)CC3)o2)cc1OC	49	6	3	38*	-1
CCOC(=O)C1=C(COCCN)NC(C)=C(C(=O)OC)C1c1ccccc1Cl (configuration not stated)	4	36	-4	-8	48*
COc1cc(CNCCO)cc(Cl)c1OCc1ccc(Cl)cc1Cl	-29	-3	8	-9	154*
COc1ccc(N(C(=O)c2ccc(OC)c(OC)c2)S(=O)(=O)c2ccc(Cl)cc2)cc1	x	-12	-1	-11	9
Cc1noc(Cn2c(=O)c3ccccc3n(CC(=O)Nc3ccc(C(C)C)cc3)c2=O)n1	x	-12	-2	-7	4
O=C(Cn1c(SCC(=O)N2CCc3ccccc3C2)nc2ccccc21)NC1CCCC1	-19	11	-10	-2	4
Cc1onc(-c2ccccc2Cl)c1C(=O)NCc1nc(-c2ccc(C(F)(F)F)cc2)no1	5	-37*	1	-2	9
CCn1c(SCC(=O)Nc2nc3ccccc3s2)nnc1-c1ccc(Br)cc1	9	-8	-4	-6	2
O=C1CC[C@@H](C(=O)N[C@H]2C[C@@H]2c2ccccc2)N1	x	x	x	-5	x
O=C(/C=C/c1cccc(Cl)c1)c1ccc([N+](=O)[O-])o1	-84*	-7	-6	-10	-1
Cc1ccc(NC(=O)N2CCC(NC(=O)c3ccccc3C)CC2)cc1	9	14	-2	-4	1
c1ccc(-c2nc(NCc3ccco3)c3ccccc3n2)nc1	-56*	5	8	-16	2
COc1cc(F)cc(F)c1[S+](=O)([O-])N1CCN([S+](=O)([O-])c2ccc3c(c2)OCCO3)CC1	x	-16	-6	x	11
COc1ccc(OC)c(CNc2ccc([N+](=O)[O-])cc2C)c1	-7	-37*	6	-6	0
COc1cc(/C=C(\C#N)c2nc3ccccc3n2C)cc(OC)c1O	-2	1	-4	2	64*
COc1cc(OC)cc(C(=O)NCc2ccc3c(c2)CCN3C(=O)c2ccccc2)c1	x	12	-4	-19	2
Cc1oc2ccc(O)c(CN3CCCC3)c2c1C(=O)Nc1ccc(C(C)C)cc1	x	23	2	-2	9
COc1cc(/C=N/NC(=O)Cc2ccccc2)cc([N+](=O)[O-])c1O	-56*	-3	2	-7	3
Cc1c(-c2nc(-c3ccc4c(c3)OCO4)no2)nnn1-c1ccc(C(C)C)cc1	x	-4	-1	-5	3
SMILES	DRD3 antagonist	D1 antagonist	D1 PAM	D3 ag	D1 agonist
Cc1cc(C)c(NC(=O)C2CCN(C(=O)N3CC(C)Oc4ccc(Cl)cc43)CC2)c(C)c1 (configuration not stated)	x	-10	0	24	0
CCN1CCN(CCOc2ccccc2OCc2ccccc2)CC1	u	-32*	-1	-9	4
Cc1ccnc(NC(c2ccccc2)c2ccc3cccnc3c2O)c1 (configuration not stated)	-12	x	x	13	x
CC(=O)Nc1ccc(NC(=O)c2ccccc2C)cc1	-30	6	6	1	-1
CC1CCCN(C(=O)c2cccc(S(=O)(=O)NCc3ccccc3)c2)C1 (configuration not stated)	-54*	x	x	1	x
COc1ccc(OC)c(NC(=O)N2CCCC(C(=O)c3ccccc3OC)C2)c1 (configuration not stated)	-22	-36*	-8	-8	1
CCOC(=O)c1ccc(NC(=O)CC2S/C(=N/N=C/c3c[nH]c4ccccc34)NC2=O)cc1 (configuration not stated)	12	-36*	2	0	1
O=C1C(O)=C(O)C(=O)c2ccccc21	-25	x	x	-10	x
COc1ccc(NC(=O)Cn2ccn(Cc3ccccc3)c(=O)c2=O)cc1Cl	x	3	2	8	-1
C=CCc1ccc(OCC(O)CN2CCN(Cc3ccc(Cl)cc3)CC2)c(OC)c1 (configuration not stated)	-73*	-14	-11	-6	43*
O=C(O)c1cc2cc(Cl)ccc2oc1=O	-28	-13	-3	34*	2
CCCCn1c(-c2csc(CCC)c2)n[nH]c1=S	-10	-13	-3	4	57*
O=C(NCc1ccccc1)NC1CC2CCC(C1)N2Cc1ccco1 (configuration not stated)	-12	-5	-5	-4	6
O=C(NCCCN1CCC(Cc2ccccc2)CC1)C1CCN(S(=O)(=O)N2CCC3(CC2)OCCO3)CC1	7	-7	5	-5	-2
Cc1ccc(-n2ccnc(NCc3ccccc3)c2=O)cc1C	x	-35*	-2	-1	1
COc1cccc(-c2ccc(NC(=O)C3CCCN(Cc4cnn(C)c4)C3)cc2)c1 (configuration not stated)	-12	1	-6	7	32*
CCN1C(=O)/C(=C/C=C2/SCCN2C)SC1=S	-17	23	12	-10	41*
CCCCC1=CC2=C(c3ccco3)C(=O)C(C)(OC(=O)c3ccc(OC)cc3)C(=O)C2=CN1CC1CC1 (configuration not stated)	-64*	36	5	-36	1
S=c1[nH]nc(-c2ccco2)n1/N=C/c1ccc(Cl)cc1Cl	-54*	-16	1	1	1
COc1ccc(-c2cc(OC(=O)c3ccccc3Cl)c3c(C)oc(C)c3c(=O)c2)cc1OC	x	0	2	-1	3
Cn1c(-[n+]2c(-c3ccccc3)cc(-c3ccccc3)cc2-c2ccccc2)nc2c([N+](=O)[O-])cccc21	-60*	-13	-8	-12	11
CC1=C(C(=O)Nc2ccccc2C)C(c2ccccn2)n2nc(SCc3ccccc3F)nc2N1 (configuration not stated)	x	-7	0	-9	4
Cc1ccc(OCc2cc(C(=O)N(CCO)Cc3cccs3)no2)cc1C	10	-45*	-8	4	17
CSCCCN1CCCC(CO)(Cc2ccc(F)cc2)C1 (configuration not stated)	0	32	-9	-6	-2
CN1CCN(CCCNC(=O)CN2C(=O)COc3ccccc32)CC1	-20	1	-1	-23	2
